Reference: PubChem BioAssay (Tox21)
Several values for one entry are separate records, joined by “and”; a condition that tells them apart may be missing. Equal values may be shown once. Inconclusive results are not listed. Entries that show only a call come without a potency. A structure can be active in one record and inactive in another. Activity calls are given as the source filed them. Unless noted, calls come from the whole dose curve.

Experiment: qHTS assay for small molecule agonists of the p53 signaling pathway (AID 651631); note: nearly all actives have a fitted effect of over 15% in size; note: potency is the fitted concentration of half-maximal effect
Settings: HCT-116 p53RE-bla reporter, beta-lactamase FRET ratio, 16 h; series mostly up to 73.3 µM
In short: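 We treat p53RE-bla HCT-116 cells with compounds for 16 h at 37 °C, add LiveBLAzer B/G FRET substrate for 2 h at room temperature, and measure fluorescence intensity.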

SMILES	Potency
NCCNCCNCCN	inactive
C=C(C)CC(C)(C)C	inactive
COc1ccc2cc3[n+](cc2c1OC)CCc1cc2c(cc1-3)OCO2	61.6 µM (active)
Cc1ncc(CO)c(CO)c1O	inactive
CC(=O)OC/C=C(\C)CCC=C(C)C	inactive
C=CC(C)(C)C	inactive
CC1=CC(=O)CC(C)(C)C1	inactive
N#CCC(=O)O	inactive
NC1CCCCC1N (stereo not given)	inactive
OCC(O)CS (stereo not given)	inactive
OCCOCCOCCOCCOCCO	inactive
O=C1O[C@H]([C@H](O)CO)C(O)=C1O	inactive
OC1CCCCC1	inactive
O=c1n(CCCN2CCN(c3cccc(Cl)c3)CC2)nc2ccccn12	inactive
COC(=O)/C=C\C(=O)OC	inactive
Clc1cccc(Cl)c1NC1=NCCN1	inactive
O=C(NCC1CCCCN1)c1cc(OCC(F)(F)F)ccc1OCC(F)(F)F (stereo not given)	inactive

Experiment: qHTS assay for small molecules that induce genotoxicity in human embryonic kidney cells expressing luciferase-tagged ATAD5 (AID 651632; active = well fitted activation curve with a large enough effect in the repeat runs; note: nearly all actives have a fitted effect of over 15% in size)
Settings: HEK293T ATAD5-luciferase induction, 16 h; series mostly up to 83.3 µM
In short: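 Increased luciferase signal from ATAD5-tagged reporter cells indicates DNA-damage-driven ATAD5 induction. HEK293T cells are treated for 16 hr at 37C before detection with Amplite.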

SMILES	Potency
Nc1cccc(N)n1	inactive
CN=C(NC#N)NCCSCc1nc[nH]c1C	inactive
C=C(C)CC(C)(C)C	inactive
CC(C=O)Cc1ccc(C(C)(C)C)cc1 (stereo not given)	inactive
COc1ccc2cc3[n+](cc2c1OC)CCc1cc2c(cc1-3)OCO2	inactive
CN1Cc2c(N)cccc2C(c2ccccc2)C1 (stereo not given)	inactive
CCCCCCCCCCCC(=O)N(C)CC(=O)O	inactive
CCCOCC(C)O (stereo not given)	inactive
O=C1CCCCCCCCCCC1	inactive
CC[N+](CC)(CC(=O)Nc1c(C)cccc1C)Cc1ccccc1	inactive
CC(=O)OC/C=C(\C)CCC=C(C)C	inactive
C=CC(C)(C)C	inactive
N#CCC(=O)O	inactive
OCC(O)CS (stereo not given)	inactive
C=C1C[C@]23C[C@@]1(O)CC[C@H]2[C@@]12C=C[C@H](O)[C@@](C)(C(=O)O1)[C@H]2[C@@H]3C(=O)O	inactive
C=CC(=O)NCOCCCC	inactive
CC(COCC(C)OC(=O)c1ccccc1)OC(=O)c1ccccc1 (stereo not given)	inactive
CC(CN1c2ccccc2Sc2ccccc21)N(C)C (stereo not given)	inactive
O=C1O[C@H]([C@H](O)CO)C(O)=C1O	inactive
OC1CCCCC1	inactive
CO[Si](CCCNCCN)(OC)OC	inactive
OCC(CO)(CO)CO	inactive
C1CCCNCC1	inactive
COC(=O)/C=C\C(=O)OC	inactive
CCN(CC)CCNC(=O)c1ccc(N)cc1	inactive
COc1cc(NC(=O)CC(C)=O)c(OC)cc1Cl	inactive
C[n+]1ccn(CCO)c1	inactive
COc1c(Cl)ccc(Cl)c1C(=O)O	inactive

Experiment: qHTS assay for small molecule agonists of the p53 signaling pathway - cell viability (AID 651633); note: nearly all actives have a fitted effect of over 30% in size; note: potency is the fitted concentration of half-maximal effect
Settings: p53RE-bla HCT-116 viability, ATP luminescence, 16 h; series mostly up to 83.3 µM
In short: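 p53RE-bla cells were treated with compound for 16 hours at 37 C. Cytotoxicity was then measured as CellTiter-Glo luminescence after 30 min at room temperature.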

SMILES	Potency	activity change, negative = cytotoxicity
NCCNCCNCCN	inactive	–
C=C(C)CC(C)(C)C	inactive	–
CC(C=O)Cc1ccc(C(C)(C)C)cc1 (stereo not given)	inactive	–
COc1ccc2cc3[n+](cc2c1OC)CCc1cc2c(cc1-3)OCO2	inactive and 30.9 µM (active)	–
Cc1ncc(CO)c(CO)c1O	inactive	–
CCCCCCCCCCCC(=O)N(C)CC(=O)O	–	23.9% [at 8.08 µM] (inactive)
CCCOCC(C)O (stereo not given)	inactive	–
O=C1CCCCCCCCCCC1	inactive	–
CC[N+](CC)(CC(=O)Nc1c(C)cccc1C)Cc1ccccc1	inactive	–
CC(=O)OC/C=C(\C)CCC=C(C)C	inactive	–
C=CC(C)(C)C	inactive	–
CC1=CC(=O)CC(C)(C)C1	inactive	–
N#CCC(=O)O	inactive	–
NC1CCCCC1N (stereo not given)	inactive	–
OCC(O)CS (stereo not given)	inactive	–
C=C1C[C@]23C[C@@]1(O)CC[C@H]2[C@@]12C=C[C@H](O)[C@@](C)(C(=O)O1)[C@H]2[C@@H]3C(=O)O	inactive	–
OCCOCCOCCOCCOCCO	inactive	–

SMILES	Potency	activity change, negative = cytotoxicity
C=CC(=O)NCOCCCC	inactive	–
CC(COCC(C)OC(=O)c1ccccc1)OC(=O)c1ccccc1 (stereo not given)	inactive	–
CC(CN1c2ccccc2Sc2ccccc21)N(C)C (stereo not given)	inactive	–
OC1CCCCC1	inactive	–
O=c1n(CCCN2CCN(c3cccc(Cl)c3)CC2)nc2ccccn12	inactive	–
CO[Si](CCCNCCN)(OC)OC	inactive	–
OCC(CO)(CO)CO	inactive	–
C1CCCNCC1	inactive	–
Cc1cccc(C)c1[N+](=O)[O-]	inactive	–
COC(=O)/C=C\C(=O)OC	inactive	–
CCN(CC)CCNC(=O)c1ccc(N)cc1	inactive	–
COc1cc(NC(=O)CC(C)=O)c(OC)cc1Cl	inactive	–
C[n+]1ccn(CCO)c1	inactive	–
Clc1cccc(Cl)c1NC1=NCCN1	inactive	–
O=C(NCC1CCCCN1)c1cc(OCC(F)(F)F)ccc1OCC(F)(F)F (stereo not given)	inactive	–
COc1c(Cl)ccc(Cl)c1C(=O)O	inactive	–
CS(=O)(=O)c1ccc(Cl)cc1	inactive	–

Experiment: qHTS assay for small molecules that induce genotoxicity in human embryonic kidney cells expressing luciferase-tagged ATAD5 - cell viability (AID 651634); note: nearly all actives have a fitted effect of over 25% in size
Settings: HEK293T ATAD5-luc cells viability, CellTiter-Fluor, 15.5 h; series mostly up to 83.3 µM
In short: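 Cytotoxicity counterscreen in HEK293T cells bearing an ATAD5-luciferase reporter: live-cell protease activity measured by CellTiter-Fluor fluorescence after 15.5 hr compound exposure.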

SMILES	Potency
Nc1cccc(N)n1	inactive
CN=C(NC#N)NCCSCc1nc[nH]c1C	inactive
NCCNCCNCCN	inactive
C=C(C)CC(C)(C)C	inactive
CC(C=O)Cc1ccc(C(C)(C)C)cc1 (stereo not given)	inactive
Cc1ncc(CO)c(CO)c1O	inactive
CN1Cc2c(N)cccc2C(c2ccccc2)C1 (stereo not given)	inactive
CCCCCCCCCCCC(=O)N(C)CC(=O)O	inactive
CCCOCC(C)O (stereo not given)	inactive
O=C1CCCCCCCCCCC1	inactive
CC[N+](CC)(CC(=O)Nc1c(C)cccc1C)Cc1ccccc1	inactive
CC(=O)OC/C=C(\C)CCC=C(C)C	inactive
C=CC(C)(C)C	inactive
CC1=CC(=O)CC(C)(C)C1	inactive
N#CCC(=O)O	inactive
NC1CCCCC1N (stereo not given)	inactive
OCC(O)CS (stereo not given)	inactive
C=C1C[C@]23C[C@@]1(O)CC[C@H]2[C@@]12C=C[C@H](O)[C@@](C)(C(=O)O1)[C@H]2[C@@H]3C(=O)O	inactive

SMILES	Potency
OCCOCCOCCOCCOCCO	inactive
C=CC(=O)NCOCCCC	inactive
CC(COCC(C)OC(=O)c1ccccc1)OC(=O)c1ccccc1 (stereo not given)	inactive
CC(CN1c2ccccc2Sc2ccccc21)N(C)C (stereo not given)	inactive
O=C1O[C@H]([C@H](O)CO)C(O)=C1O	inactive
OC1CCCCC1	inactive
O=c1n(CCCN2CCN(c3cccc(Cl)c3)CC2)nc2ccccn12	inactive
CO[Si](CCCNCCN)(OC)OC	inactive
OCC(CO)(CO)CO	inactive
C1CCCNCC1	inactive
Cc1cccc(C)c1[N+](=O)[O-]	inactive
COC(=O)/C=C\C(=O)OC	inactive
CCN(CC)CCNC(=O)c1ccc(N)cc1	inactive
COc1cc(NC(=O)CC(C)=O)c(OC)cc1Cl	inactive
C[n+]1ccn(CCO)c1	inactive
Clc1cccc(Cl)c1NC1=NCCN1	inactive
COc1c(Cl)ccc(Cl)c1C(=O)O	inactive
CS(=O)(=O)c1ccc(Cl)cc1	inactive
